Reference: publication PMC9838217, “Structure of SALL4 zinc finger domain reveals link between AT-rich DNA binding and Okihiro syndrome”
Where a chain is given by its changes, count along the chain named.

Columns and labels:
[1] = target: T1, SALL4 ZFC4 R900W (HT-SELEX) (Mus musculus, UniProt Q8BX22 870-940, R900W); experiment: HT-SELEX; high values mean tight binding; settings: protein: recombinant; vector His6-GST; dsDNA, one strand shown
T1 sequence: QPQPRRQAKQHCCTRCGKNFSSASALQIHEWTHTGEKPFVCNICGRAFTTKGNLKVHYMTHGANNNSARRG
Outline: (§1)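 For each canonical k-mer, binding signal is the read fraction as fold change versus the initial random library. Data came from up to 6 triplicate cycles in which purified recombinant mouse SALL4 zinc finger cluster 4 (residues 870–940, 1 µg) was incubated 10 min at room temperature with library DNA (1.5 µg first cycle, 200 ng later) in 100 µl of 10 mM Tris–HCl pH 7.5, 50 mM NaCl, poly(dI-dC), DTT, followed by Ni2+ bead capture, PCR amplification, MiSeq sequencing and a 6-mer scan.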

[2] = target: T2, SALL4 ZFC4 G921D (HT-SELEX) (Mus musculus, UniProt Q8BX22 870-940, G921D); experiment: HT-SELEX; high values mean tight binding; settings: protein: recombinant; vector His6-GST; dsDNA, one strand shown
T2 sequence: T1 sequence with W31R, G52D
Outline: as §1

Sequence	binding signal [1] [fold-change vs cycle 0]	binding signal [2] [fold-change vs cycle 0]
CGCACG	0.0997 ± 0.0037	0.21 ± 0.071
AACCGC	0.258 ± 0.0187	0.396 ± 0.0835
CAGGCA	0.348 ± 0.0149	0.477 ± 0.0613
CGCGCG	0.0217 ± 0.00502	0.0939 ± 0.0507
CGAAGC	0.325 ± 0.00517	0.474 ± 0.0622
CAAGCC	0.349 ± 0.0256	0.491 ± 0.0577
GCGTGA	0.325 ± 0.00871	0.455 ± 0.056
CGCGCC	0.0255 ± 0.00279	0.0934 ± 0.0574
CGGCGC	0.0207 ± 0.00259	0.0907 ± 0.0497
GCCCGA	0.125 ± 0.0121	0.243 ± 0.0758
AAGGCG	0.265 ± 0.014	0.425 ± 0.0847
CCCCGA	0.246 ± 0.0185	0.358 ± 0.0831
ACGCAC	0.27 ± 0.0299	0.404 ± 0.0719
GATGGC	0.36 ± 0.0133	0.489 ± 0.0668
ACCCCC	0.324 ± 0.0114	0.419 ± 0.0596
GGGCAC	0.144 ± 0.00697	0.281 ± 0.0804
AACGCG	0.226 ± 0.0175	0.329 ± 0.0589
CCCCAG	0.289 ± 0.0372	0.38 ± 0.0427
ACCCCG	0.242 ± 0.00886	0.353 ± 0.0765
CCCGGC	0.0588 ± 0.00399	0.151 ± 0.0654
GCCCCA	0.158 ± 0.0152	0.275 ± 0.0854

Sequence	binding signal [1] [fold-change vs cycle 0]	binding signal [2] [fold-change vs cycle 0]
GCAGCC	0.112 ± 0.0161	0.221 ± 0.0775
CAGGGG	0.308 ± 0.0124	0.417 ± 0.0612
GCGGGA	0.149 ± 0.0162	0.256 ± 0.0688
ACGCGT	0.28 ± 0.0448	0.366 ± 0.0637
ATCGCG	0.221 ± 0.00468	0.363 ± 0.0564
CTGGGC	0.152 ± 0.021	0.273 ± 0.0783
CAGCGG	0.136 ± 0.019	0.242 ± 0.0833
CGAACG	0.36 ± 0.0176	0.474 ± 0.087
CGGCAA	0.19 ± 0.00924	0.324 ± 0.0774
CGCGTC	0.112 ± 0.0164	0.207 ± 0.0615
ACCGCA	0.267 ± 0.0189	0.39 ± 0.0525
CGCTCC	0.165 ± 0.00419	0.29 ± 0.0821
CGCTGA	0.291 ± 0.0233	0.403 ± 0.0818
ATACGA	1.27 ± 0.0333	1.26 ± 0.0263
ACCCGC	0.145 ± 0.00827	0.259 ± 0.0632
GGGGAC	0.299 ± 0.0209	0.403 ± 0.0552
CGGGCC	0.0506 ± 0.00629	0.15 ± 0.0772
CGCCTC	0.152 ± 0.0261	0.277 ± 0.0696
CCGGCC	0.0476 ± 0.00257	0.135 ± 0.0646
ACGCTC	0.345 ± 0.00842	0.503 ± 0.071
